Results on six molecules are retold here after PubChem BioAssay AID1117291 (Broad Institute, 2014).

Results with a measured potency or affinity are listed apart. Records with an inconclusive call do not appear. A number with no mark means an inactive call.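 How the source made its calls: active means compound whose fitted half-maximal potency lies at or below double its highest tested dose in every test; inconclusive means tests disagree, or a flat partial loss, or a poor fit; inactive means every test inactive.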

The test can be described thus: hepatoma cell viability loss – CellTiter-Glo luminescence, dry powder, set 20, cytotoxicity control, dose response (AID 1117291). The settings on record: HepG2 viability, CellTiter-Glo ATP luminescence, 72 h; series mostly up to 26 µM; activity change, negative = cytotoxicity: at the top concentration. For orientation: In ATP-based viability assays light output follows the ATP content of the culture.
Consider `O=S(=O)(O)c1ccc(N2N=C(c3ccccc3)CC2c2ccccc2)cc1` (stereo unspecified), for which the “activity change, negative = cytotoxicity” value was -22.6%.
As for `CC(=O)N1CCN(C(=O)C2(NC(=O)NC(C)(C)C)CCCCC2)CC1`, the figure is -12.5%; as for `COc1ccc(C(=O)O)cc1S(=O)(=O)Nc1cc(C(F)(F)F)ccc1N1CCOCC1`, -30.4%; as for `O=S(=O)(Nc1cc(C(F)(F)F)ccc1N1CCCCC1)c1ccc(Br)cc1`, -18%.
The figure for `CC(=O)N1CCN(C(=O)C2CCCN2C(=O)Nc2ccc(C)cc2)CC1` (stereo unspecified) is -7.76%; for `CC(=O)N1CCN(C(=O)[C@@H]2CCN2C(=O)Nc2ccc(C)cc2)CC1` it is -9.8%.
